Hits are enriched below; roughly 11% of the tested compounds scored in any of these assays.
HTT ATP protect – Huntington cell model cytoprotection by ATP luminescence; PC12 HTT-Q103 induced, cytoprotection, ATP luminescence, 40 h; Potency, µM (doses to about 56.4 µM), without a hit: cytoprotection (ATP increase), hits mostly activators; 0.14% of 230,000 active; AID 1471; also: potency is read from the fitted curve at half-maximal effect; % of control where 0% means no effect; nearly all actives have a fitted effect of over 45% in size
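Compounds were screened for protection of PC12 cells against cell death after tebufenozide induction (100 nM final) of mutant Huntingtin exon 1 (Q103) fused to GFP.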
ALDH1A1 block – blocks purified human ALDH1A1 activity | P00352 | 7.3% of 220,000 active | Purified ALDH1A1, NADH fluorescence, propionaldehyde substrate | Potency, µM (titrated, usually from 75.3 µM), inactives show at the highest dose activity, negative = inhibition, most hits filed as inhibitors; active = well fitted inhibition curve with a large enough effect, not every such curve was filed as active; inconclusive = small, poorly fitted or top-dose-only effect, or another doubt; inactive = no such curve, though single readings can be large or run the other way;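 also: potency is read from the fitted curve at half-maximal effect; plate controls were no enzyme wells and a reference inhibitor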
Target sequence (P00352 whole entry, looked up): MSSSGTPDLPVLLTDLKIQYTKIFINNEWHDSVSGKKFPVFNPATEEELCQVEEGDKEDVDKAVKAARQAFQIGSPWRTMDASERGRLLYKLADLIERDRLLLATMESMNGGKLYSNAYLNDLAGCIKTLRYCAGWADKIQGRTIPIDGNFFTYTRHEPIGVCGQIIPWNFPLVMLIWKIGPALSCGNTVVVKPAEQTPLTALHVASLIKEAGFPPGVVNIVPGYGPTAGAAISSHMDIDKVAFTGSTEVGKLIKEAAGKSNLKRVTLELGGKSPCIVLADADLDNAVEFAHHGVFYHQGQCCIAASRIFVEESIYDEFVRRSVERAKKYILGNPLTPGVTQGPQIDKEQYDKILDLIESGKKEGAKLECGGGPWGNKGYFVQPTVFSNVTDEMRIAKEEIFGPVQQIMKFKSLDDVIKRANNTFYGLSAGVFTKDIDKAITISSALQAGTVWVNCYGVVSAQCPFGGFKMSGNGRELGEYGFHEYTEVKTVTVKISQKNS
HttQ103 aggreg – mutant huntingtin aggregation inhibition. PC12 HttQ103-GFP aggregates, Acumen cytometry, 40 h. Potency, µM (highest dose often 46.1 µM), for inactives: at the top dose activity change, negative = inhibition, usual class: inhibitors. 1.1% of 220,000 active. AID 1688; also: potency is read from the fitted curve at half-maximal effect; % is scaled to controls: 0 for no effect and ±100 for the full control effect; nearly all actives have a fitted effect of over 60% in size
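PC12 cells with ecdysone-inducible HTT exon1 Q103-GFP, induced by 100 nM tebufenozide, given compounds in a concentration series. GFP aggregates (1–25 um, 6 SD above background) counted in lysates by laser-scanning cytometry, 488 nm excitation.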
CBFb-RUNX1 inh – CBF-beta/RUNX1 interaction disruption. AlphaScreen CBFb-His/RUNX1-biotin binding, biochemical. Potency, µM (highest dose often 59.8 µM), without a hit: at the highest dose activity, negative = inhibition, usual class: inhibitors. 230,000 tested, under 10 active; also: % of control where 0% means no effect
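Proteins preincubated together for 20 min at RT before compound addition; 15 min later, nickel and streptavidin beads were added and left 90 min prior to AlphaScreen measurement.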
HPGD block – blocks human HPGD enzyme activity; purified HPGD, NADH fluorescence kinetic, PGE2 substrate; 4.3% of 150,000 active; Potency, µM, inactives show top-dose activity change, negative = inhibition, usual class: inhibitors; active = well fitted inhibition curve with a large enough effect, not every such curve was filed as active; inconclusive = small, poorly fitted or top-dose-only effect, or another doubt; inactive = no such curve, though single readings can be large or run the other way; also: potency is read from the fitted curve at half-maximal effect; % is scaled to controls: 0 for no effect and ±100 for the full control effect
Target sequence (P15428 whole entry, looked up): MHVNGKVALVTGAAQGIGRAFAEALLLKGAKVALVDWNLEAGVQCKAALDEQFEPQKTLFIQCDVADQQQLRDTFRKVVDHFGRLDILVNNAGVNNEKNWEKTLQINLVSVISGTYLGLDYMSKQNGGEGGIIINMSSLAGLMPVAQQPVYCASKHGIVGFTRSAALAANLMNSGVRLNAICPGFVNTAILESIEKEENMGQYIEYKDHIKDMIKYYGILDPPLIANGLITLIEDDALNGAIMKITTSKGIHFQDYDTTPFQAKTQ
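NADH formation kinetics: reaction with 30 uM PGE2 and 1 mM NAD+ (final), 20 nM enzyme, Tris-HCl pH 8 with Tween 20, after 15 min compound preincubation at room temperature. Fluorescence change, last versus first of five reads.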
PNC assembly inh – inhibitors of perinucleolar compartment assembly; AID 2417; activity change (PNC), negative = inhibition, % at 10 µM; 3.1% of 140,000 active; PC3M PTB-GFP, PNC prevalence imaging, 16 h; active compounds read low;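 active = readout at or below -70, meaning at least 70% loss of cells showing the perinucleolar compartment, a nuclear body marking cancer cells; inconclusive = readout between -30 and a set limit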;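 also: plate controls were DMSO wells for no effect and camptothecin positive control wells for full effect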
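Compounds are pinned in duplicate onto adhered PC3M cells stably expressing GFP-tagged PTB and incubated 16 h at 37 C. Cells are then fixed, nuclei stained with Hoechst, and PNC-positive cells counted.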
Active calls of the source: *; ? = inconclusive; . = no result shown; [ ] = remark or other dose. Unless noted, calls follow the shape of the dose curve; as a rule, active = well fitted curve in the direction sought with a large enough effect; inconclusive = small, poorly fitted or top-dose-only effect, or another doubt; inactive = no such curve, though single readings can be large; an effect the other way counts as inactive or inconclusive.

SMILES | HTT ATP protect | ALDH1A1 block | HttQ103 aggreg | CBFb-RUNX1 inh | HPGD block | PNC assembly inh
Cc1ccc(Cn2nnc3c(=O)[nH]c(C4CCCN(C(=O)Nc5ccc(F)cc5)C4)nc32)cc1 (centres undefined) | -4.7%[10 µM] | 3.9% | -11.1% | 1.2% | . | -11.7
CNC(=O)C(Sc1nc(C)nc2c1oc1ccccc12)C(C)=O (centres undefined) | -27.5% | 12.6µM* | 8.5% | 2.7% | -23.9% | -1.8
FC(F)(F)c1cnc(C(c2ccccn2)c2ncn[nH]2)c(Cl)c1 (centres undefined) | 12.7%[10 µM] | 14.0% | 12.6µM* | . | . | .
CCCNC(=O)OC[C@@H]1O[C@H](CCO/N=C(\C)CCN2CCc3nc(CC)c(CC)cc3C2)C=C[C@@H]1Oc1ccc(OC)cc1 | 4.0%[10 µM] | -7.4%[13.5 µM] | . | 18.7%[13.1 µM] | . | .
Cc1ccc(C(=O)NCc2ccc(Cl)c(Cl)c2)o1 | -4.6% | 1.6% | 7.8% | -2.3% | 12.6µM* | 18.5
O=C([C@H](Cc1ccc(O)cc1)n1cc(CCO)nn1)N1CCNCC1 | 9.3%[10 µM] | 0.8% | -7.7%[9.22 µM] | 4.4% | . | .
O=C(O)c1ccc(CSc2nnc(-c3ccco3)n2-c2ccccc2)cc1 | -24.7% | ? | 15.3% | -15.8% | . | .
CCCCCCCCOc1c(OC)cc(/C=C/C(=O)N2CCN(c3ccc(C)c(C)c3)CC2)cc1OC | . | . | . | 17.6% | . | .
CCn1c(=O)c2c(n3c(=S)[nH]nc13)-c1ccccc1CC21CCCCC1 | 12.2% | 22.4µM* | -14.8% | -18.6% | . | .
COc1ccc(NC(=O)CSc2nnc(-c3ccccc3)n2Cc2ccco2)c(OC)c1 | -13.7%[0.074 µM] | ? | 0.6% | -14.8% | -12.1% | 15.6
Cc1ccc(C)c(N2CCN(C(=S)Nc3ccc4nc(N5CCN(C)CC5)cc(C)c4c3)CC2)c1 | -18.8% | -6.5% | ? | -1.6% | . | .
Cc1sc2nc3c(C(=O)N4CCCC4)cc(C(=O)c4ccccc4O)cn3c(=O)c2c1C | 22.1%[10 µM] | 20µM* | -23.5% | -1.5% | . | .
O=C(COC(=O)c1c2c(nc3ccccc13)CCN(Cc1ccccc1)C2)Nc1c(F)cccc1F | -5.3%[10 µM] | ? | 4.3% | -20.8% | -3.3% | 5.5
CCOC(=O)C1=NN(C(=O)Cc2ccccc2)C(O)(c2ccc(Cl)cc2)C1 (centres undefined) | 8.9%[0.074 µM] | ? | -7.8% | -0.8% | -18.5% | -3.0
COC(=O)c1cc(C(=O)c2cc(Cl)ccc2O)coc1=N | 13.4% | ? | -0.2% | 5.5% | . | .
O=C(O)c1ccc(N=NN2CCCCCC2)cc1 | 7.2%[10 µM] | -4.8% | ? | -1.0% | -17.9% | 25.3
CCC(CC)C(=O)c1c[nH]c(C(=O)NN)c1 | -1.0%[10 µM] | 7.94µM* | 11.8% | 1.3% | . | .
OCC1=CC[N+]2(Cc3ccccc3)CCC(O)[C@@H]12 (some centres undefined) | ? | 7.2% | . | 3.3% | 1.5% | .
CCN(CC)S(=O)(=O)c1ccc(N2CCOCC2)c(NS(=O)(=O)c2ccc(C)cc2)c1 | -41.9%[10 µM] | 2.24µM* | 5.2% | -2.4% | -21.7% | 8.8
O=C(CCS(=O)(=O)c1cccc2nsnc12)NC1CCCCC1 | -11.8% | ? | 7.7% | -4.1% | 28.2µM* | 42.4
O=C1N[C@H](Cc2ccccc2)C(=O)N1Cc1cccc2ccccc12 | -1.4% | 5.6% | . | -1.7% | -10.8% | .
Cc1ccc(C(NC(=O)N2CCCCC2)=C(Cl)Cl)cc1F | -7.9%[10 µM] | 0.112µM* | ? | 7.3% | -14.1% | -5.6
COc1ccc(CN(C(=S)Nc2ccccc2)C2CC(=O)N(c3ccccc3)C2=O)cc1 (centres undefined) | -20.1%[10 µM] | -13.1% | 15.4% | 6.2% | -8.2% | 16.2
N#CC(C(=O)OC1CCCCC1)c1nc2ccccc2nc1N1CCOCC1 (centres undefined) | -21.9% | 0.8% | 12.0% | 2.2% | -15.4% | 10.8
COc1cc(/C=C(\C#N)C(=O)c2ccc(O)c(O)c2)cc(I)c1O | 0.3%[1.9 µM] | ? | . | . | 17.8µM* | .
SMILES | HTT ATP protect | ALDH1A1 block | HttQ103 aggreg | CBFb-RUNX1 inh | HPGD block | PNC assembly inh
Cc1cc(S(=O)(=O)Nc2ccc3c(c2)COC3=O)ccc1F | -0.6%[10 µM] | ? | 16.3%[9.22 µM] | -0.6% | . | .
COc1ccc(C(=O)Oc2ccc(C(=S)N3CCCC3)cc2)cc1OC | 30.6%[10 µM] | -1.9% | -7.5% | -3.7% | -10.0% | ?
CCOC(=O)N1CCC(N2Cc3cccc(C(=O)NCc4ccc(OC)cc4)c3C2=O)CC1 | . | 20µM* | 17.1% | -1.4% | -7.8% | -13.1
Cc1ccc(C(NC(=O)NCCCN2CCOCC2)=C(Cl)Cl)cc1F | ? | 0.398µM* | 6.6% | 4.0% | -14.3% | -3.2
NNc1nc2ccc(Cl)cc2s1 | -3.6%[10 µM] | 35.5µM* | ? | -6.4% | -16.6% | 46.0
C/C(=N\Nc1ccc([N+](=O)[O-])cc1)c1ccc(N)cc1 | 16.6%[10 µM] | ? | 7.9% | -2.7% | -21.9% | 27.4
Cc1cc(=O)oc2cc(OCC(=O)N3CCCc4ccccc43)ccc12 | 2.7% | 22.4µM* | -3.5% | 3.0% | ? | -19.2
CCOC(=O)C(O)(CC(=O)c1ccc(OC)cc1)C(F)(F)F (centres undefined) | 26.7%[10 µM] | ? | -2.1% | 8.4% | -3.7% | -81.0*
C/C(=N\Nc1c([N+](=O)[O-])c(C)nn1C)c1ccc(F)cc1F | -26.0% | 5.3% | 16.1% | -2.6% | . | .
Cc1cc(C)c(S(C)(=O)=O)c(Oc2ccc(C(C)(C)C)cc2)n1 | -31.1% | 15.8µM* | -10.0% | 4.0% | -6.8% | -1.0
Cc1ccc(NC(=O)CSc2nnc(-c3cccs3)n2Cc2ccco2)cc1 | -16.2% | -2.8% | 0.9% | -3.5% | 3.9% | 17.9
NC(=O)/C=C\C(=O)Nc1cccc(C(F)(F)F)c1 | -106.1% | 2.82µM* | ? | 1.6% | -25.6% | 16.4
CCCCC[C@H](O)/C=C/[C@@H]1[C@H]2C/C(=C/CCCC(=O)O)C[C@H]2C[C@H]1O | -19.1% | 11.8% | . | 0.1% | -10.0% | .
CCOC(=O)C1CCCN(C(=O)Cc2ccc(Cl)cc2)C1 (centres undefined) | -5.4% | ? | -0.3% | 4.7% | -3.1% | 37.0
O=C(NCc1ccncc1)c1ccc(Br)o1 | 1.0% | 3.55µM* | 13.0% | -5.8% | -10.6% | 5.2
COc1ccc(C(=O)N2c3ccc(F)cc3CCC2C)cc1OC (centres undefined) | -9.4%[0.074 µM] | -16.2% | 4.1% | 4.1% | -11.6% | 14.8
CC1CCC2C(=O)N(c3cccc(OS(=O)(=O)c4ccccc4)c3)C(=O)C2C1 (centres undefined) | . | 12.6µM* | 13.1% | 14.2% | -12.5% | 31.2
Cc1ccc(S(=O)(=O)Nc2cc(C(=O)N3CCOCC3)ccc2N2CCCCC2)cc1 | -4.5% | ? | -11.5% | -0.2% | 0.1% | 12.1
CC(C)[C@H](Nc1nc(-c2ccccc2)nc2c1oc1ccccc12)C(=O)O | -19.7% | 1.12µM* | -6.1% | -1.7% | 0.2% | 7.9

High-throughput results (PubChem)
